KLK7 zymogen act: activates the human kallikrein-7 zymogen | P49862 | purified proKLK7, EDANS-DABCYL substrate fluorescence; 100% is mature enzyme control, 0% vehicle | activation, % at 7 µM | 370,000 tested, 0.9% active;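 active = activation above the mean of all tested compounds plus 3 SD, computed per campaign excluding outliers beyond control limits, cut at about 13% in these data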
FAS-TE inh: FAS thioesterase (human) inhibition; P49327; recombinant FAS-TE, OMFH fluorogenic substrate, fluorescence endpoint; inhibition, % at 15 µM; 360,000 tested, 0.67% active; AID 602261;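 active = compounds whose normalised, plate-corrected inhibition of enzyme fluorescence in the single-dose primary screen is 50% or more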
SMARCA2 act: activators of SMARCA2 function; activation, % at 9.1 µM; AID 652017; 370,000 tested, 1% active; MG213 cells, MMTV-luciferase reporter, dexamethasone, overnight; in the data active = activation above about 7.8%
GAA850 FXN act: frataxin GAA850 promoter activation. HEK293 lucGAA850 FXN promoter luciferase reporter, 24 h; percent of 10 µM SAHA response. activation, % at 6 µM. 360,000 tested, 0.56% active. AID 540364;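 active = activation above the average of all compounds screened plus 3 SD, cutoff fixed separately per campaign, cut at about 7.5% in these data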
SMARCA2 act conf: confirmation of SMARCA2 (BRM) function activators; shares compounds with SMARCA2 act; MG213 cells, MMTV-luciferase with dexamethasone, luminescence, overnight; MG213 cells expressing E1A, Rb sequestered; DMSO wells 0%, reference activator 100%; activation, % at 9.1 µM; 3,500 tested, 30% active; AID 652260;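 active = activation above its plate's cutoff, the mean activation of tested wells plus 3 SD, cut at about 7.9% in these data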
VP16 Luc act: counter-screen for SMARCA2 activators: GAL4-VP16 luciferase reporter activation. activation, % at 9.1 µM. HEK293 GAL4-VP16 pG5luc reporter, luciferase luminescence; scaled: DMSO wells 0%, SAHA wells 100%. AID 686939. 3,500 tested, 41% active. shares compounds with SMARCA2 act;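 active = activation above the solvent-only control well mean plus 3 SD, averaged across control plates, cut at about 5.2% in these data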
Large screens that a line does not name were inactive (follow-up assays come after a bar, where shown). This is a sample that favours compounds with a hit; in the whole collection about 2.9% have one here.

Cc1n[nH]c(C)c1CN(C)C(=O)C1CCC(=O)N(CC2CCCCC2)C1 (centres undefined)	none
O=C(NCc1ccc(C(F)(F)F)cc1)C1CC(c2ccc(C(F)(F)F)cc2)=NO1 (centres undefined)	none
CCn1c(C)nc2cc(C(=O)NNS(=O)(=O)c3c(C)c(C)cc(C)c3C)ccc21	SMARCA2 act 12 | SMARCA2 act conf inactive | VP16 Luc act inactive
CCCC(CCC)=NNC(=O)c1ccccc1F	SMARCA2 act 8.2 | SMARCA2 act conf inactive | VP16 Luc act inactive
CC(C)NC(=O)Nc1ccc2c(c1)C(=O)N([C@H](C)CO)C[C@H](C)[C@@H](CN(C)S(=O)(=O)c1ccccc1)OCCCC[C@@H](C)O2	none
COc1ccc2c(c1OC)C(=O)OC2Nc1nc(-c2cc3cc(Br)ccc3oc2=O)cs1 (centres undefined)	SMARCA2 act 9.2 | SMARCA2 act conf 12 | VP16 Luc act 7.9
CC1CC(NC(=O)N(C)C)N(C)C(=O)N1 (centres undefined)	none
Cn1c2ccccc2c2nnc(SCCN3CCOCC3)nc21	SMARCA2 act 10 | SMARCA2 act conf inactive | VP16 Luc act inactive
C=CCNC(=O)C1CC(=O)N(c2ccc(OCC(=O)Nc3ccc(CC)cc3)cc2)C1 (centres undefined)	none
Cc1ccc(OCc2nc3ccccc3[nH]2)cc1	SMARCA2 act 14 | SMARCA2 act conf 10 | VP16 Luc act 8.2
CC(=O)Nc1ccc2c(c1)C(=O)c1ccccc1C2=O	SMARCA2 act 9.4 | SMARCA2 act conf 19 | VP16 Luc act 11
O=C(/C=C/C=C/c1ccc2c(c1)OCO2)N1CCCCC1	none
CC(C)C[C@H]1CN([C@@H](Cc2ccc(O)cc2)CN2CCCC2CN2C(=S)NC[C@@H]2Cc2ccccc2)C(=S)N1CC1CCCCC1 (some centres undefined)	SMARCA2 act 8.0 (no result: GAA850 FXN act) | SMARCA2 act conf inactive | VP16 Luc act inactive
Cc1cc(C)nc(NS(=O)(=O)c2ccc(NC(=O)C3CC(=O)N(c4ccccc4)C3)cc2)n1 (centres undefined)	SMARCA2 act 8.2 | SMARCA2 act conf inactive | VP16 Luc act inactive
N#Cc1ccc(C(=O)OCC(=O)N2CCCCCC2)cc1	none
Cc1ccc(C)c(S(=O)(=O)N2CCN(c3nc(CN4CCOCC4)nc4sc(C)c(C)c34)CC2)c1	SMARCA2 act 9.1 | SMARCA2 act conf inactive | VP16 Luc act inactive
Cc1cccc(OCc2cc(-c3ccccc3)no2)c1C	SMARCA2 act 8.9 | SMARCA2 act conf inactive | VP16 Luc act 6.5
CCCOc1ccc(-c2c(C(=O)N/N=C/c3cccnc3)nnn2-c2nonc2N)cc1	none
CCCN(CCC)CCCNC(=O)c1cc2c(-c3ccc(OC)c(OC)c3)nn(C)c2s1	none
CC1CCCC(NC(=O)COC(=O)c2ccccc2Sc2ccccc2C#N)C1C (centres undefined)	none
CC1=NN(c2ccccc2C)C(=O)C1	none
O=C(O)c1c(Cl)cccc1Nc1ccccc1	none
CC(=O)c1nn(-c2cccc(Br)c2)cc1C(=O)c1ccco1	SMARCA2 act 8.4 | SMARCA2 act conf inactive | VP16 Luc act inactive
O=C(NCCc1cccnc1)C1CCC(=O)N(Cc2cccc(C(F)(F)F)c2)C1 (centres undefined)	none
COC(=O)c1ccc(NC(=O)CCN2CCOCC2)cc1	none
Cc1ccc(-c2nnc(NC(=O)c3ccco3)s2)cc1	SMARCA2 act 9.2 | SMARCA2 act conf 13 | VP16 Luc act 12
CC(=O)c1cccc(Nc2cc(C)nc3c(C)cc(C)cc23)c1	none
CC(NC(=O)C1CCCN(S(=O)(=O)c2cccc3nonc23)C1)c1ccccc1 (centres undefined)	none
Cc1ccsc1C(=O)NNC(=O)C1CC=CCC1C(=O)O (centres undefined)	SMARCA2 act 8.6 | SMARCA2 act conf inactive | VP16 Luc act inactive
CCNC(=O)Cn1cnc2c1c(=O)n(C)c(=O)n2C	none
CCn1c(C)csc1=NC(=O)c1ccccc1O	SMARCA2 act 12 | SMARCA2 act conf inactive | VP16 Luc act 8.0
COc1ccc(N2CC(C(=O)Nc3ccc(S(=O)(=O)Nc4nc(C)cc(C)n4)cc3)CC2=O)cc1 (centres undefined)	SMARCA2 act 9.4 | SMARCA2 act conf inactive | VP16 Luc act inactive
CCOC(=O)C(=O)Nc1cc([N+](=O)[O-])ccc1C	none
Cc1nc(-c2cccc(Br)c2)ccc1C(=O)O	none
Cc1ccc(NC(=S)N2CCC(c3ccccc3)C2)c(Cl)c1 (centres undefined)	SMARCA2 act 8.8 | SMARCA2 act conf inactive | VP16 Luc act 9.3
COc1ccc(-c2nnc(SCC(=O)Nc3ccccc3OC)o2)cc1	none

Compound activity deposited in PubChem by several laboratories.
